Laboratory results taken from PubChem BioAssay.

Assays:
[1] = system: Human papillomavirus type 1a protein E7 (residues 44-93); experiment: small molecules binding HPV E7 44-93 – biochemical, small-molecule microarray, residues 44-93, 635 nm fluorescence, primary screen (AID 1108); conditions: fluorescence 635 nm, higher = more signal;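 further: E7 fragment applied at 1 µg/mL in TBST for 1 h at 4 C; score combines spot fluorescence with its signal to noise ratio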
[2] = hepatitis C replication reporter changes, two-sided – Huh7 cells, luciferase reporter, HCV replication inhibitor project, primary screen (AID 1109); conditions: Huh7 HCV replicon luciferase reporter, 48 h; higher = more signal;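 further: huh7 hepatoma cells harbouring a luciferase neomycin HCV replicon reporter; luciferase luminescence as measure of HCV replicon replication; test concentration not given here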
[3] = biological target: Left-right determination factor 2 (Homo sapiens) (UniProt O00292); experiment: small molecules binding LEFTY2 protein – biochemical, small-molecule microarray, 635 nm fluorescence scan, primary screen (AID 1110); conditions: higher = more signal
[4] = biological target: Calmodulin-1 (Homo sapiens) (UniProt P0DP23); experiment: small molecules binding calmodulin-1 with EGTA – biochemical, small-molecule microarray, Cy5-labelled CALM1, profiling panel (AID 1111); conditions: Cy5-CALM1 binding fluorescence, higher = more signal;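 further: labelled calmodulin applied in Tris saline Tween buffer holding calcium plus EGTA and DTT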
[5] = biological target: Calmodulin-1 (Homo sapiens) (UniProt P0DP23); experiment: small molecules binding Ca-loaded calmodulin-1 – biochemical, small-molecule microarray, Cy5-labelled CALM1, plus calcium, artefact control for SMM control-protein annotation, profiling panel (AID 1112); conditions: Cy5-CALM1 binding fluorescence, higher = more signal;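 further: score merges spot fluorescence with signal to noise from triplicate slides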
[6] = probe aWnt5a binding to arrayed compounds – biochemical, biotinylated probe, 635/667 nm fluorescence, primary screen (AID 1113); conditions: small-molecule microarray, higher = more signal;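 further: score merges 667 nm fluorescence intensity with signal-to-noise per printed feature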
[7] = probe aShh binding to arrayed compounds – biochemical, biotinylated probe, 635/667 nm fluorescence, primary screen (AID 1114); conditions: small-molecule microarray, higher = more signal;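 further: probe is biotin-labelled aShh protein from a stem cell growth factor screen; measures binding of labelled protein to compounds printed on the slide; score merges feature fluorescence at 667 nm with signal-to-noise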
[8] = probe aNog binding to arrayed compounds – biochemical, biotinylated probe, 635/667 nm fluorescence, primary screen (AID 1115); conditions: small-molecule microarray, higher = more signal;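 further: probe is biotinylated aNog protein used at 0.15 µg/mL for 1 h at 4 C; z-score combines 667 nm fluorescence of each spot with its signal to noise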
[9] = biological target: Torsin-1A-interacting protein 1 (Homo sapiens) (UniProt Q5JTV8); experiment: compound microarray binding of lysate hLAP1 – cell lysate, small-molecule microarray, COS7 lysate, 635/667 nm fluorescence, primary screen (AID 1116); conditions: 635 nm fluorescence, higher = more signal
[10] = biological target: Alpha-bungarotoxin (Bungarus multicinctus) (UniProt P60615); experiment: compounds binding labelled alpha-BTX control protein – biochemical, small-molecule microarray, Alexa647 label, 635/667 nm fluorescence, artefact control for SMM control protein annotation, profiling panel (AID 1117); conditions: alpha-BTX-A647 binding fluorescence, higher = more signal
Sequence of Alpha-bungarotoxin (Bungarus multicinctus) (P60615 whole entry, looked up): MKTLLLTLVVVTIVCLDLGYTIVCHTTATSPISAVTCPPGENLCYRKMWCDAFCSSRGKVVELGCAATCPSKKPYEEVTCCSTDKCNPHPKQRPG

Sequence of Left-right determination factor 2 (Homo sapiens) (O00292 whole entry, looked up): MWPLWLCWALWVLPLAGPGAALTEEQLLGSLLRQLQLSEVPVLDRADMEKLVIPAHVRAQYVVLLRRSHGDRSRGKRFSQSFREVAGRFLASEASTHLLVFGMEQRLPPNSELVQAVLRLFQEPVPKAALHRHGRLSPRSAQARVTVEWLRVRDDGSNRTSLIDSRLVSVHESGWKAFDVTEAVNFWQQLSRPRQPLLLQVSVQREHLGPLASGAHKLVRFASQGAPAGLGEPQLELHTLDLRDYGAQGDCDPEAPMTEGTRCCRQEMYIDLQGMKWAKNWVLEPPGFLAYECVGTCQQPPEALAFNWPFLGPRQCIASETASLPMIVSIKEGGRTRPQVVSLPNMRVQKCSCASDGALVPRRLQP
Sequence of Torsin-1A-interacting protein 1 (Homo sapiens) (Q5JTV8 whole entry, looked up): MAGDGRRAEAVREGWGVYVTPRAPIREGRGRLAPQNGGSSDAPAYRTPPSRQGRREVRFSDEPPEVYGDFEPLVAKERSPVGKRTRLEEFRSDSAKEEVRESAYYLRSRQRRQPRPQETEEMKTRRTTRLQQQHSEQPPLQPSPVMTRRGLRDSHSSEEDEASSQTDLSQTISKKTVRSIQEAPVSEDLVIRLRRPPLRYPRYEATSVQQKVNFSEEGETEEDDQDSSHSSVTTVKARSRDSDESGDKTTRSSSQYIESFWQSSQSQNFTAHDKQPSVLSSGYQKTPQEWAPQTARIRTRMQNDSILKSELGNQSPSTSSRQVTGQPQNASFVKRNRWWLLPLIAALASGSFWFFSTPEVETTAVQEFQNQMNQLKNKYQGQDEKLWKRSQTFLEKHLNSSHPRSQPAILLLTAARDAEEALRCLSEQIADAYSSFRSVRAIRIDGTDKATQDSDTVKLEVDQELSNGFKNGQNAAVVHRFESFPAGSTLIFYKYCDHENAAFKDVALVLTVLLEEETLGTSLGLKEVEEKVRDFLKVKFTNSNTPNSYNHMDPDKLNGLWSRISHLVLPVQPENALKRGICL

SMILES	composite z-score [1]	z-score [2]	composite z-score [3]	composite z-score [4]	composite z-score [5]	composite z-score [6]	composite z-score [7]	composite z-score [8]	composite z-score [9]	composite z-score [10]
CCN1C(=O)[C@H]2[C@H]3[C@H](O)[C@H](O)CC(=NO[C@@H]4O[C@H](CO)[C@@H](O)[C@H](O)[C@H]4O)[C@H]3CC[C@H]2C1=O	0.442	1.2	0.486	-0.354	-1.04	-0.0529	0.204	0.117	0.196	0.497
CON=C[C@@H](OC)[C@H](C)C=CCC(=O)OC	-1.72	-0.337	0.262	-0.491	-0.476	-0.0573	0.0952	-0.296	0.447	-0.023
CC(C)(C)N1C(=O)[C@H]2[C@@H]3C(=CC[C@H]2C1=O)C(=O)[C@H]1O[C@H]1[C@H]3O	-2.12	-4.79	0.341	-1.08	-1.48	-0.0735	-0.273	-0.571	-0.139	-0.0321
CC(C)=CCCC(C)=CCON=C1C[C@@H](O)[C@@H](O)[C@@H]2[C@@H]3C(=O)N([C@@H](C)c4ccccc4)C(=O)[C@@H]3CC[C@@H]12	0.257	0.0308	0.898	-0.544	-0.406	-0.012	-0.289	-0.247	0.222	0.551
COC(=O)CC=C[C@@H](C)[C@@H](C=NOC[C@@H](O)COCc1ccco1)NS(=O)(=O)c1ccc(C)cc1	-1.24	-0.42	1.04	-2.79	-2.64	-0.166	-0.162	-0.252	-0.435	-0.672
C=CC[C@@H]1C=C[C@H](ON=C(C)CCN2CCCc3nc(C)c(C)cc32)[C@@H](CO)O1	0.298	-0.839	1.14	-0.0351	-1.43	0.264	0.586	0.525	1.83	0.366
CC(CCN1CCCc2nc(C)c(C)cc21)=NO[C@H](C)c1cn([C@H](CO)Cc2ccccc2)nn1	1.01	-1.73	0.796	-0.276	-0.519	-0.0704	-0.16	0.029	0.613	-0.207
C[C@H]1CC[C@@H](C(=O)O)N[C@@H]1c1cccc(N2CCCC2=O)c1	0.4	1.09	0.263	-0.438	-0.55	-0.178	-0.2	-0.181	0.0221	0.197
COc1ccc(COC(=O)NN=C2C[C@@H](O)[C@@H](O)[C@@H]3[C@@H]4C(=O)N(Cc5ccc6c(c5)OCO6)C(=O)[C@@H]4CC[C@H]23)cc1	-0.433	-0.191	-0.34	-0.704	-0.276	0.0438	0.0121	0.788	0.0406	0.164
CCOC(=O)[C@H](CC(C)C)NC(=O)CCC1CC(OC(=O)NCc2ccc3c(c2)OCO3)CC2(CCCC(COC(=O)NCCOC)O2)O1 (stereo not given in full)	0.522	-0.322	0.249	0.221	-0.491	-0.0792	-0.2	-0.0615	0.956	1.05
CC(C)(C)N1C(=O)[C@H]2[C@H]3[C@H](O)[C@H](O)CC(=NNC(=O)OCc4ccccc4)[C@H]3CC[C@H]2C1=O	0.978	-1.9	0.613	-0.0736	-0.313	-0.107	0.0141	0.0516	0.522	0.613
COC(=O)[C@H](C)NC(=O)CCC1CC(OC(=O)NCc2cccc3ccccc23)CC2(CCCC(COC(=O)NCCOc3ccccc3)O2)O1 (stereo not given in full)	1.33	-0.682	0.43	1.33	-0.232	-0.251	-0.138	-0.559	0.347	0.862
CC(=O)OC[C@H]1O[C@H](CC=NOC(C)CN2CCCc3nc(C)c(C)cc32)C=C[C@@H]1OC(C)=O (stereo not given in full)	0.838	-0.475	0.833	-0.651	-1.2	0.027	0.261	0.134	1	-0.0213
CO[C@H]1COC(=O)[C@H](C)COC(=O)[C@@H](OCc2ccccc2)C=C[C@@H]1C	-0.0848	-0.0886	0.328	-0.46	-0.726	-0.123	-0.0769	-0.379	-0.149	-0.281
O=C1C=C[C@@H](O)[C@@H]2[C@@H]3C(=O)N(C4CCCCC4)C(=O)[C@@H]3CC[C@@H]12	0.502	-4.18	0.71	-0.0865	-0.713	-0.0459	-0.0793	-0.158	0.191	0.518
O=C(NN=C1C[C@@H](O)[C@@H](O)[C@@H]2[C@@H]3C(=O)N(Cc4ccccc4)C(=O)[C@@H]3CC[C@H]12)OCc1ccccc1	-0.401	0.0011	0.524	-0.293	-0.406	-0.124	-0.2	0.0313	0.305	-0.016
C[C@@H]1CC[C@H]2C(=O)N3[C@@H](CC[C@@H](C)[C@@H]3c3ccc(Br)cc3)C(=O)N2[C@H]1c1ccc(Br)cc1	-0.0146	-1.82	0.31	-0.209	-0.188	-0.105	-0.138	-0.113	0.08	0.371
CCCC[C@H]1CN2[C@@H](CC[C@@H](C)[C@@H]2c2ccc(Br)cc2)C(=O)O1	1.01	-1.04	0.671	0.849	-0.0228	-0.158	0.0121	-0.188	0.755	0.678
COc1ccc(O[C@H]2C=C[C@@H](c3ccccc3)O[C@@H]2COC(=O)NCc2cccc3ccccc23)cc1	0.125	-2.19	-0.0808	-0.413	-0.329	-0.104	0.23	-0.116	0.469	0.33
CCOC(=O)CCN1C(=O)[C@H]2[C@H]3[C@H](O)[C@H](O)CC(=NO[C@@H]4O[C@H](CO)[C@@H](O)[C@H](O)[C@H]4O)[C@H]3CC[C@H]2C1=O	0.0713	0.587	0.523	0.112	-0.847	-0.0286	-0.156	-0.0309	-0.127	0.263
CO[C@@H]1COC(=O)CC=C[C@H](C)[C@H](OC)COC(=O)[C@@H]2CCCN2C(=O)CC=C[C@H]1C	-0.496	-0.733	1.31	-0.86	-1.38	-0.113	0.0328	-0.195	-0.041	-0.324
COC(=O)[C@@H]1CC[C@H](C)[C@@H](c2ccc(Br)cc2)N1C(=O)C(F)(F)F	-1.1	-0.317	0.179	-0.257	0.137	-0.226	-0.476	-0.127	-0.287	0.263
C#CCCCON=C1C[C@@H](O)[C@@H](O)[C@@H]2[C@@H]3C(=O)N(C[C@@H]4CCCO4)C(=O)[C@@H]3CC[C@@H]12	0.578	0.367	0.386	-0.358	-0.129	-0.0865	-0.153	0.223	-0.0438	0.506
CCOC(=O)[C@H](Cc1ccccc1)NC(=O)CCC1CC(OC(=O)NCc2ccc3c(c2)OCO3)CC2(CCCC(COC(=O)NCCOc3ccccc3)O2)O1 (stereo not given in full)	1.24	-0.682	0.753	0.505	-0.166	-0.15	-0.223	-0.0047	0.301	0.495
CC(=O)OC[C@H]1O[C@H](CC=NO[C@@H](C)c2cc(-c3c(C)cc(C)cc3C)no2)C=C[C@@H]1OC(C)=O	-0.0612	-0.83	-0.111	-0.176	0.0084	-0.208	-0.223	-0.135	-0.502	0.753
CCOC(=O)[C@H](Cc1ccccc1)NC(=O)CCC1CC(OC(=O)NCc2cccc3ccccc23)CC2(CCCC(COC(=O)NCCOc3ccccc3)O2)O1 (stereo not given in full)	1.35	-0.795	0.628	0.653	-0.378	-0.176	-0.493	-0.347	0.166	0.594
